Measured values reported in PubChem BioAssay (EPA / NIEHS).
Records with an inconclusive call do not appear. Active and inactive are the calls of the source. The calls were made as follows, unless noted: active = hit-call score of the fitted dose curve at least 0.9, where 1 is the maximum; inconclusive = response in the unintended direction; inactive = score below 0.9.

Columns and labels:
[1] = target: Retinoic acid receptor alpha (Homo sapiens) (UniProt P10276); test: ATG_DR5_RAR_CIS: Attagene CIS-FACTORIAL HepG2 Assay for human Retinoic Acid Receptor Alpha (RARE), DR5 submotif (AID 2282934; active = hit-call score of the fitted dose curve at least 0.9, where 1 is the maximum; inactive = score below 0.9;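 as to AC50: reporter responds to endogenous RAR alpha beta and gamma in HepG2 not RARA alone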); details: HepG2 Attagene cis-factorial RARE DR5 reporter, mRNA; actives raise or lower the signal
In short: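 HepG2 cells transiently transfected with multiplexed reporter units under cis (DR5 RARE) promoters, so endogenous transcription factor activity is measured. After 24 h compound exposure, reporter mRNA is quantified by RT-PCR with fluorescent labelling and capillary electrophoresis; bidirectional fitting versus DMSO.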

[2] = ATG_M_19_TRANS: Attagene TRANS-FACTORIAL HepG2 Assay for M19 Transcription Factor (Internal Marker) (AID 2282974); details: HepG2 Attagene TRANS-FACTORIAL M19 internal marker reporter
In short: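 Cells: human HepG2, transiently transfected with multiplexed reporter transcription units. Exposure: 24 h. Detection: RT-PCR of reporter mRNA with capillary electrophoresis. Analysis: gain-of-signal vs DMSO.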

[3] = ATG_GAL4_TRANS: Attagene TRANS-FACTORIAL HepG2 Assay for GAL4 (Internal Marker) (AID 2282976); details: HepG2 Attagene TRANS GAL4 internal marker reporter
In short: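 In transfected human HepG2 liver cells dosed 24 h, GAL4 reporter mRNA serves as a baseline marker. Detection by RT-PCR with fluorescent capillary electrophoresis, activity fitted upward relative to DMSO.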

[4] = target: Glucocorticoid receptor (Homo sapiens) (UniProt P04150); test: ATG_GR_TRANS: Attagene TRANS-FACTORIAL HepG2 Assay for human Glucocorticoid Receptor (GR) (AID 2282978); details: HepG2 Attagene TRANS GR reporter, mRNA transcription;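 also: activators score as hits since higher reporter transcript over DMSO is fitted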
In short: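 In this trans-factorial format, exogenous NR-GAL4 chimeric proteins in transfected HepG2 cells regulate GAL4-UAS reporter transcription. After 24 h treatment, reporter mRNA induction relative to DMSO is read by RT-PCR and capillary electrophoresis.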

[5] = target: Oxysterols receptor LXR-beta (Homo sapiens) (UniProt P55055); test: ATG_LXRb_TRANS: Attagene TRANS-FACTORIAL HepG2 Assay for human Liver X Receptor beta (LXRb) (AID 2282981); details: HepG2 Attagene TRANS GAL4-LXRb reporter, mRNA
In short: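 In this TRANS format, exogenous chimeric NR-Gal4 protein activity, not endogenous factors, drives reporter expression in transfected human HepG2 cells. Exposure lasted 24 h; reporter mRNA was read by fluorescent capillary electrophoresis.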

[6] = target: human Peroxisome Proliferator-activated Receptor delta (PPARd), PPARD (gene 5467) (UniProt Q03181); test: ATG_PPARd_TRANS: Attagene TRANS-FACTORIAL HepG2 Assay for human Peroxisome Proliferator-activated Receptor delta (PPARd) (AID 2283002)
In short: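 HepG2 cells transiently transfected with multiplexed GAL4-UAS reporter units and exogenous chimeric NR-Gal4 proteins; 24 h compound exposure. Reporter mRNA measured by RT-PCR, 6-FAM labelling, HpaI digestion and capillary electrophoresis; gain of signal versus DMSO.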

[7] = target: human RAR-related Orphan Receptor gamma (RORg), RORC (gene 6097) (UniProt P51449); test: ATG_RORg_TRANS: Attagene TRANS-FACTORIAL HepG2 Assay for human RAR-related Orphan Receptor gamma (RORg) (AID 2283011)
In short: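 Reporter transcripts from a transfected RORg-GAL4 chimera in HepG2 cells were quantified 24 h after dosing by RT-PCR, 6-FAM labelling, HpaI digestion and capillary electrophoresis; increases over DMSO baseline were fitted.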

[8] = target: human Vitamin D Receptor (VDR), VDR (gene 7421) (UniProt P11473); test: ATG_VDR_TRANS: Attagene TRANS-FACTORIAL HepG2 Assay for human Vitamin D Receptor (VDR) (AID 2283022)
In short: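 Transactivation by an exogenous VDR-Gal4 chimera in transiently transfected HepG2 cells was measured as reporter transcript level 24 hours after chemical treatment. RT-PCR products were analysed by capillary electrophoresis and fitted in the positive direction relative to DMSO.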

[9] = TOX21_p53_BLA_p2_viability: Viability Assessment in the Tox21 HCT-116 p53 Agonism Beta-lactamase Assay, Phase 2 (AID 2283591);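 also: compound exposure lasted 16 h at 37 °C; actives lower the ATP signal meaning cytotoxicity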
In short: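 HCT-116 p53-bla cells (4000/well) rested 5 h at 37C, then received compounds in DMSO (217-fold dilution) for 16 h at 37C, 5% CO2. After the CCF4 read, CellTiter-Glo was added; ATP luminescence was read after 30 min at room temperature.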

[10] = TOX21_p53_BLA_p3_viability: Viability Assessment in the Tox21 HCT-116 p53 Agonism Beta-lactamase Assay, Phase 3 (AID 2283593);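 also: cells exposed to compound for 16 h before reading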
In short: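 HCT-116 cells (4000/well) rested 5 h at 37C, then got DMSO compounds by pin tool (217-fold dilution) for 16 h at 37C, 5% CO2. After the bla read, CellTiter-Glo was added and luminescence read at 30 min, room temperature.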

[11] = TOX21_p53_BLA_p4_viability: Viability Assessment in the Tox21 HCT-116 p53 Agonism Beta-lactamase Assay, Phase 4 (AID 2283597);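 also: hits lower the luminescence signal meaning cytotoxicity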
In short: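 Following a 16 h exposure at 37C, the treated HCT116 wells were first read for the FRET ratio. They were then lysed with CellTiter-Glo, and ATP luminescence was recorded after 30 min at room temperature.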

[12] = ACEA_ER_AUC_viability: ACEA Biosciences xCELLigence Real-Time Cell Analysis on Estrogen Receptor Agonism for Viability (AID 2283782);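 also: continuous compound exposure with impedance area under curve over 80 h; hit means loss of impedance signal meaning reduced cell growth or viability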
In short: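 T-47D human breast cells in phenol red-free RPMI1640 with 10% charcoal-stripped FBS were dosed with an 8-point 1:4 dilution series from 100 uM top final concentration, in duplicate. Impedance-based growth was followed for 80 h; AUC analysed versus DMSO.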

[13] = CCTE_Harrill_HTTr_Viability_MCF7: CCTE's 6-hour Cell Viability Assessment for the High-Throughput Transcriptomics (HTTr) Platform, in MCF-7 cells cultured in DMEM + 10% fetal bovine serum, Harrill Lab (AID 2284010; active = hit-call score of the fitted dose curve at least 0.9, where 1 is the maximum; inactive = score below 0.9)
In short: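 MCF-7 cells in DMEM + 10% FBS, 384-well, exposed 6 h to an eight-point dilution series. Membrane integrity scored by high-content imaging of propidium iodide exclusion; bidirectional fit versus DMSO.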

[14] = target: Nuclear receptor subfamily 1 group I member 3 (Homo sapiens) (UniProt Q14994); test: ATG_CAR_TRANS: Attagene TRANS-FACTORIAL HepG2 Assay for human Constitutive Androstane Receptor (CAR) (AID 2282969); details: HepG2 Attagene TRANS-FACTORIAL CAR reporter;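 also: activators raise reporter mRNA above DMSO so AC50 marks induction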
In short: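 HepG2 cells transiently transfected with multiplexed GAL4-UAS reporter units expressing chimeric NR-Gal4 proteins; compound exposure 24 h. Reporter mRNA measured by RT-PCR, 6-FAM labelling, HpaI digestion and capillary electrophoresis; gain-of-signal fitted against DMSO baseline.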

[15] = target: Cellular tumor antigen p53 (Homo sapiens) (UniProt P04637); test: ATG_p53_CIS: Attagene CIS-FACTORIAL HepG2 Assay for human p53 Transcription Factor (AID 2282994; active = hit-call score of the fitted dose curve at least 0.9, where 1 is the maximum; inactive = score below 0.9); details: HepG2 p53 cis-element reporter, Attagene mRNA; actives raise or lower the signal
In short: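 HepG2 cells transiently transfected with cis-regulated multiple reporter transcription units, dosed 24 h. Reporter mRNA measured by RT-PCR, 6-FAM primer extension, HpaI digestion and capillary electrophoresis; bidirectional fit relative to DMSO.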

[16] = target: human RAR-related Orphan Receptor beta (RORb), RORB (gene 6096) (UniProt Q92753); test: ATG_RORb_TRANS: Attagene TRANS-FACTORIAL HepG2 Assay for human RAR-related Orphan Receptor beta (RORb) (AID 2283010)
In short: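 HepG2 cells transiently transfected with GAL4-UAS reporter units expressing chimeric NR-Gal4 protein; reporter mRNA measured 24 h after dosing by RT-PCR, 6-FAM labelling and capillary electrophoresis. Gain-of-signal fitted relative to DMSO baseline.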

[17] = ATG_XTT_Cytotoxicity: Cytotoxicity Assessment in the Attagene TRANS-FACTORIAL HepG2 Assay (AID 2283584)
In short: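 Viability endpoint from XTT after 24 h chemical exposure of reporter-transfected human HepG2 liver cells; signal loss fitted relative to DMSO negative control.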

[18] = target: Oxysterols receptor LXR-alpha (Homo sapiens) (UniProt Q13133); test: ATG_LXRa_TRANS: Attagene TRANS-FACTORIAL HepG2 Assay for human Liver X Receptor alpha (LXRa) (AID 2282980); details: HepG2 Attagene TRANS reporter, LXRa transactivation
In short: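 Chemical-induced reporter mRNA measured by RT-PCR with fluorescent labelling and capillary electrophoresis after 24 h dosing of transiently transfected HepG2 cells expressing exogenous NR-Gal4 chimeras; increases scored against DMSO baseline.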

[19] = ATG_PPRE_CIS: Attagene CIS-FACTORIAL HepG2 Assay for human Peroxisome Proliferator-activated Response Element (PPRE) (AID 2282958; active = hit-call score of the fitted dose curve at least 0.9, where 1 is the maximum; inactive = score below 0.9); details: HepG2 PPRE cis-element reporter, Attagene transcription factor profiling; actives raise or lower the signal
In short: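 Cells are first transfected transiently with the multiplexed reporter library, then dosed for 24 h. Total RNA is reverse-transcribed, amplified, fluorescently end-labeled and HpaI-cut before capillary electrophoresis; activity is fitted bidirectionally against DMSO controls.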

[20] = target: Bile acid receptor (Homo sapiens) (UniProt Q96RI1); test: ATG_IR1_CIS: Attagene CIS-FACTORIAL HepG2 Assay for human Nuclear Receptor Subfamily 1 Group H Member 4 (NR1H4), IR1 submotif (AID 2282946; active = hit-call score of the fitted dose curve at least 0.9, where 1 is the maximum; inactive = score below 0.9); details: IR1 reporter transcription, actives raise or lower the signal
In short: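 Transient MRTU transfection, HepG2; 24 h dosing; RNA → RT-PCR → 6-FAM primer extension → HpaI digest → capillary electrophoresis fluorescence. Gain/loss of signal fitted relative to DMSO.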

Measured: AC50

human RAR-related Orphan Receptor beta (RORb), RORB (gene 6096), sequence (Q92753 whole entry, looked up, the tested form may be a part): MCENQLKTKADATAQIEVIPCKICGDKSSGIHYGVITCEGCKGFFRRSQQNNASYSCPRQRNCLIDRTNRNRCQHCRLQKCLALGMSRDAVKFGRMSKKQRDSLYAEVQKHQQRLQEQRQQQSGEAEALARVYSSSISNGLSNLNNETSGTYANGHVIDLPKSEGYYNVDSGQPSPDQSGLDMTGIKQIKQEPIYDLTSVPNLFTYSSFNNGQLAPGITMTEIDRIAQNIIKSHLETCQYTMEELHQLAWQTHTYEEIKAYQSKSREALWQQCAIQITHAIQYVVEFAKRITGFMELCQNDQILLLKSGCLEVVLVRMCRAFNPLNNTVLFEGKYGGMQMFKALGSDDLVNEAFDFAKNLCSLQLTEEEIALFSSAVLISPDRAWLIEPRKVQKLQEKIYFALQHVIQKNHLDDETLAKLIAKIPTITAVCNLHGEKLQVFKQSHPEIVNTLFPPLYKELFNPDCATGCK
Glucocorticoid receptor (Homo sapiens), sequence (P04150 whole entry, looked up, the tested form may be a part): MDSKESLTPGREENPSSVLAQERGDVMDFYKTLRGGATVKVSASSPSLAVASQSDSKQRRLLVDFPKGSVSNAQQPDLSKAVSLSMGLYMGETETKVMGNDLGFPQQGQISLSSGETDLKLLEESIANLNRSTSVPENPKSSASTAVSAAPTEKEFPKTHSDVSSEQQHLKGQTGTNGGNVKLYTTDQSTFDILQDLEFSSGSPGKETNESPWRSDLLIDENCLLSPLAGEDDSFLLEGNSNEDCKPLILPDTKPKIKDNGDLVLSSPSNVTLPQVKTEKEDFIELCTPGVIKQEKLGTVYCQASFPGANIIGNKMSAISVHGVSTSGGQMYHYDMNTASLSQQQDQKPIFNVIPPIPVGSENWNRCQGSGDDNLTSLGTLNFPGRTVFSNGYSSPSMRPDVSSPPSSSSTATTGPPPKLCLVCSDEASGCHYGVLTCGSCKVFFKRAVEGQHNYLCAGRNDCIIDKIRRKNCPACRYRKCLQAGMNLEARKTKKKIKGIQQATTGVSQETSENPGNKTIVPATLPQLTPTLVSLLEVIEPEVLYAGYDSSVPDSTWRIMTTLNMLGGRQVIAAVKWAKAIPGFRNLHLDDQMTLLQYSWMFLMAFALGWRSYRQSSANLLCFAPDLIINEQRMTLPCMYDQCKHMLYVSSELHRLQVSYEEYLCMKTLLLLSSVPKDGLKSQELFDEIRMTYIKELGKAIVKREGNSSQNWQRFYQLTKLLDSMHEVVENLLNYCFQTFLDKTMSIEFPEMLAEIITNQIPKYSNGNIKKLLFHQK
human RAR-related Orphan Receptor gamma (RORg), RORC (gene 6097), sequence (P51449 whole entry, looked up, the tested form may be a part): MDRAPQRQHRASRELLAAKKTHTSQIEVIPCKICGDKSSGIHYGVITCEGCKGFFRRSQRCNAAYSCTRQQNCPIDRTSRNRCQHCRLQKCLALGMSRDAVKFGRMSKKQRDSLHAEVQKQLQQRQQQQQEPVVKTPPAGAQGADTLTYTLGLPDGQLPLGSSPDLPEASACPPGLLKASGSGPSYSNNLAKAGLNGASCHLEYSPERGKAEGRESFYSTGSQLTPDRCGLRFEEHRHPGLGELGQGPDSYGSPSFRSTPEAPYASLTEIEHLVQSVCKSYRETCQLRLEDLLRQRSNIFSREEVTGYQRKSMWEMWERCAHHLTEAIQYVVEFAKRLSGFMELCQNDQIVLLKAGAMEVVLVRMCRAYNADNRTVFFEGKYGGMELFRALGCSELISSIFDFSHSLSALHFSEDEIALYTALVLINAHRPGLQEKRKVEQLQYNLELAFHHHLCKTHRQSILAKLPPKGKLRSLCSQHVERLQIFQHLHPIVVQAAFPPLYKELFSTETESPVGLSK
Retinoic acid receptor alpha (Homo sapiens), sequence (P10276 whole entry, looked up): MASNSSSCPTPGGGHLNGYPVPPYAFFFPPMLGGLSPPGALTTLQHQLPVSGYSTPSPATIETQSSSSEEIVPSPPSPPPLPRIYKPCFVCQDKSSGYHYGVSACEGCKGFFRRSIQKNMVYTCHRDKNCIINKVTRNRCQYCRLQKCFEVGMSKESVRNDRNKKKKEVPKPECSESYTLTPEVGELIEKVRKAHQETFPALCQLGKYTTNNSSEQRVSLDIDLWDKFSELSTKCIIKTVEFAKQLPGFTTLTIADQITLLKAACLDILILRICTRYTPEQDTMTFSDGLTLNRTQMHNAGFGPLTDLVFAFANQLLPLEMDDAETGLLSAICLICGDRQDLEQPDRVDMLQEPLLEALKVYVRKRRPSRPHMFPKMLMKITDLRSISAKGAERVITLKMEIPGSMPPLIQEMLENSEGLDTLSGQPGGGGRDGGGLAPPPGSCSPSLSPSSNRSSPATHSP
human Peroxisome Proliferator-activated Receptor delta (PPARd), PPARD (gene 5467), sequence (Q03181 whole entry, looked up, the tested form may be a part): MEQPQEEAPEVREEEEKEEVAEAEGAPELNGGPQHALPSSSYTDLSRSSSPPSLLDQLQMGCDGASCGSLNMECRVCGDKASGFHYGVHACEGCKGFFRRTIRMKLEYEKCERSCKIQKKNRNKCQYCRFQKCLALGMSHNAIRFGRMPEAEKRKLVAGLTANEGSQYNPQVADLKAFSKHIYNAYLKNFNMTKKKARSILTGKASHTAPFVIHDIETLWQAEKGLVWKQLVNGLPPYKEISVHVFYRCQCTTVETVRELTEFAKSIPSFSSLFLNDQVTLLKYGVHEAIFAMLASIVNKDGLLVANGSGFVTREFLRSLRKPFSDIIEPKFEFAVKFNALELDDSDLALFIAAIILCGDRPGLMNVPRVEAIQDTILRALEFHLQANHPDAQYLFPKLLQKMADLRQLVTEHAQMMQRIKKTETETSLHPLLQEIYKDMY
Oxysterols receptor LXR-alpha (Homo sapiens), sequence (Q13133 whole entry, looked up, the tested form may be a part): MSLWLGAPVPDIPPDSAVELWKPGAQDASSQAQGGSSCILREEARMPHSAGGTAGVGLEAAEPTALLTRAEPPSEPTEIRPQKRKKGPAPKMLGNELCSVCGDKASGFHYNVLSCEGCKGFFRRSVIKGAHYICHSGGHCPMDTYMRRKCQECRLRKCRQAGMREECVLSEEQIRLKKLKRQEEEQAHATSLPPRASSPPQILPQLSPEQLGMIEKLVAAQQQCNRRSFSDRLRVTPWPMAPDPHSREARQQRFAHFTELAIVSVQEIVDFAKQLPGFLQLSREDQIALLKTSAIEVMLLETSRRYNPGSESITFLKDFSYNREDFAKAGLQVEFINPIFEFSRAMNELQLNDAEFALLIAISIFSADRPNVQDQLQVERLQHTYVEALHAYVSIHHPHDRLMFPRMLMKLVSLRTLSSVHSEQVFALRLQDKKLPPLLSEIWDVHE
human Vitamin D Receptor (VDR), VDR (gene 7421), sequence (P11473 whole entry, looked up, the tested form may be a part): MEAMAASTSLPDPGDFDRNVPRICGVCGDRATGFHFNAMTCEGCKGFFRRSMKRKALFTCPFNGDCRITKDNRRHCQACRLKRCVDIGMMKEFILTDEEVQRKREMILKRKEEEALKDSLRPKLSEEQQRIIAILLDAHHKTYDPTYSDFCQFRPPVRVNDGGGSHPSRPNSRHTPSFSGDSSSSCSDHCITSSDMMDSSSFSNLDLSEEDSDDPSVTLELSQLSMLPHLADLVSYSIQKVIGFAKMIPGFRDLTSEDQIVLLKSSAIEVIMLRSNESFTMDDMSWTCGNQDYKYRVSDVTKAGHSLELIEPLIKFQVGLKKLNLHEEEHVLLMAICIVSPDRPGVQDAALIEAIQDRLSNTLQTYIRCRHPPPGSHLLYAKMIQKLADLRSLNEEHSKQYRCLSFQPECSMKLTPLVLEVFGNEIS
Cellular tumor antigen p53 (Homo sapiens), sequence (P04637 whole entry, looked up): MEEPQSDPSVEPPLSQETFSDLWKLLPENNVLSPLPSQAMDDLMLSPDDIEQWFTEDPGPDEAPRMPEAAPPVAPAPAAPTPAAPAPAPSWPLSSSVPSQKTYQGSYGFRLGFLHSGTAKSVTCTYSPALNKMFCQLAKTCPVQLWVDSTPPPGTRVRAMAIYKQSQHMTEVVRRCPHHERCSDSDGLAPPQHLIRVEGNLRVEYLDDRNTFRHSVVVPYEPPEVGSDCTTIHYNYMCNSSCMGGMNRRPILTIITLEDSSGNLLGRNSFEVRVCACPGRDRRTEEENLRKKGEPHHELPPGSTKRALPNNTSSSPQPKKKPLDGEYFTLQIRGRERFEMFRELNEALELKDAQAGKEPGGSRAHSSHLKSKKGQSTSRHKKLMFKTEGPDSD
Oxysterols receptor LXR-beta (Homo sapiens), sequence (P55055 whole entry, looked up, the tested form may be a part): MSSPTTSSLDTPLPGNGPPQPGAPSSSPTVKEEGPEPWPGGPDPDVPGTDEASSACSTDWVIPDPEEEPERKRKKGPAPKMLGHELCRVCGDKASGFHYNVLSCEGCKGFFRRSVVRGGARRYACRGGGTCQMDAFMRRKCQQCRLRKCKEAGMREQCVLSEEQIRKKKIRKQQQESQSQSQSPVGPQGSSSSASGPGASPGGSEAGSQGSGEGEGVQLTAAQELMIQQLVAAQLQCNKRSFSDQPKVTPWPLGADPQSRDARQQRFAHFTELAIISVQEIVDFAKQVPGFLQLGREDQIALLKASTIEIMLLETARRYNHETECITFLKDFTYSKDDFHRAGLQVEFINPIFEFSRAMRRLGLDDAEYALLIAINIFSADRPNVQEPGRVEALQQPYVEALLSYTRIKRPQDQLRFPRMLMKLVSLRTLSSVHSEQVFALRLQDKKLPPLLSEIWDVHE
Nuclear receptor subfamily 1 group I member 3 (Homo sapiens), sequence (Q14994 whole entry, looked up, the tested form may be a part): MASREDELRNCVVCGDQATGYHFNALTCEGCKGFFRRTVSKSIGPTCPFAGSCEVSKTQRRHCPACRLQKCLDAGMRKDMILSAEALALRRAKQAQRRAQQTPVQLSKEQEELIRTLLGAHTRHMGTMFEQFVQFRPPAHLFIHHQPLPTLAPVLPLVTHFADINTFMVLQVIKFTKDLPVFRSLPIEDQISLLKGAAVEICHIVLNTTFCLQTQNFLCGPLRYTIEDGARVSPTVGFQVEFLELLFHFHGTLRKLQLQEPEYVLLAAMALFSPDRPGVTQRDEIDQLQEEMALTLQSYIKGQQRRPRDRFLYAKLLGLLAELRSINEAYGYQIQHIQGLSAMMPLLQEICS

C=CC(=O)OCC(CC)CCCC (stereo not given)
active: [1] 19.8 µM
not listed: [14] | [15] | [16] | [17] | [18] | [19] | [20]
inactive: all other assays above

Cc1ccccc1CCl
inactive: [1] | [14] | [3] | [4] | [5] | [15] | [6] | [16] | [7] | [12]

O=[N+]([O-])O
inactive: [1] | [2] | [3] | [17] | [9] | [10] | [11] | [12] | [13]

[CH3][Sn]([CH3])([Cl])[Cl]
inactive: [1] | [14] | [2] | [18] | [5] | [6] | [16] | [7] | [8]

Nc1c(Cl)c(Cl)c(Cl)c(Cl)c1Cl
active: [14] 27.3 µM | [5] 26.1 µM
inactive: [1] | [19] | [4] | [18] | [6] | [8]

Cc1ccc(N(SC(F)(Cl)Cl)S(=O)(=O)N(C)C)cc1
inactive: [1] | [20] | [18] | [15] | [6] | [8] | [9] | [13]
active: [11] 87.1 µM

O=[N+]([O-])O.O=[N+]([O-])O.[Cd]
inactive: [2] | [3] | [5] | [16] | [10] | [11]
active: [1] 2.08 µM | [9] 59.2 µM

C#CC1(O)CCCCC1
inactive: [1] | [3] | [15] | [16] | [7] | [17] | [11]

CCC(=O)c1ccc(Cl)cc1
inactive: [1] | [14] | [3] | [4] | [18] | [5] | [6] | [7] | [8] | [17] | [12]

O=[N+]([O-])c1cc([N+](=O)[O-])c2ccccc2c1
inactive: [1] | [19] | [4] | [18] | [5] | [15] | [8] | [9] | [10]

CN(C)N
not listed: [2] | [6] | [7] | [9] | [14] | [16] | [18] | [20]
inactive: all other assays above

O=c1[nH]c(Cl)c(Cl)cc1Cl
active: [19] 15.8 µM
not listed: [3] | [4] | [9] | [12] | [18]
inactive: all other assays above
